# How the values were obtained:
# Assay in all cases: DAPPL (digital affinity profiling via proximity ligation, sequencing); 10 mM Tris-HCl pH 7.5, 50 mM NaCl, 1 mM DTT, 4% glycerol, room temperature, 30 min; GST-TFs on glutathione beads, 16-mer random dsDNA library, 0.1% formaldehyde crosslink after washing; high values mean tight binding
# FEV = molecular target: T1, FEV (Homo sapiens, UniProt Q99581 1-238); conditions: protein: recombinant; tags: N-terminal GST; dsDNA, one strand shown
# T1 sequence: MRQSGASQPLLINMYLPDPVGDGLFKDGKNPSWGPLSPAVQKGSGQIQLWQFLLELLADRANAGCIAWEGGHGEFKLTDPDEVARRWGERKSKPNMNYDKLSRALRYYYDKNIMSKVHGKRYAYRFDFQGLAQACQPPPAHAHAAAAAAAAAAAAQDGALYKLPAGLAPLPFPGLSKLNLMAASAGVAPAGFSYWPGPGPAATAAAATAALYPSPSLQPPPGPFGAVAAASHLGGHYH
# Method in brief: (§1)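 After expression in yeast as GST fusions, human transcription factors were bound to glutathione beads, DNA-barcoded and mixed with a tag-only sample. The pools were incubated with 200 nmole of a 16-mer random double-stranded DNA library in Tris/NaCl/DTT/glycerol buffer (30 min, room temperature), washed and crosslinked with 0.1% formaldehyde. Proximity ligation with BsaI/T4 ligase ran for 1 h at 37 °C, before PCR amplification and sequencing on an Illumina NextSeq500. Binding signal is a hexamer's read frequency for a factor divided by its frequency for the tag-only sample.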
# ETV5 = ETV5 (Homo sapiens, UniProt P41161 1-510); conditions: protein: recombinant; tags: N-terminal GST; dsDNA, one strand shown
# ETV5, sequence (P41161 whole entry): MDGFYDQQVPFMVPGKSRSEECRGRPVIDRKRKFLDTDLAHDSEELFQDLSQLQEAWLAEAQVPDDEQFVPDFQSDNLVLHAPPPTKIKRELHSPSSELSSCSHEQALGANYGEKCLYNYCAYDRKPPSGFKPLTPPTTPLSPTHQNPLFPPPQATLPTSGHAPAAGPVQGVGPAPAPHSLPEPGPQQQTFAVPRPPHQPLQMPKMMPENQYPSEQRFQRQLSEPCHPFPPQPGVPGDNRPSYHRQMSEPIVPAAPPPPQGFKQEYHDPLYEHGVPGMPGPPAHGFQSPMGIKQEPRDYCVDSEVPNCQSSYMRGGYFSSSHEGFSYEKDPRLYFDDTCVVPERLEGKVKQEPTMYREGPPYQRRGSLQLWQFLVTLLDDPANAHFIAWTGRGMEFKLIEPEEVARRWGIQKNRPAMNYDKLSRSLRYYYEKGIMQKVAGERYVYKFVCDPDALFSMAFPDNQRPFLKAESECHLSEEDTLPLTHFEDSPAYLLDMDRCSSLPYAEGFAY
# Method in brief: as §1
# HSF1 = HSF1 (Homo sapiens, UniProt Q00613 1-529); conditions: protein: recombinant; tags: N-terminal GST; chain copies: 3; dsDNA, one strand shown
# HSF1, sequence (Q00613 whole entry): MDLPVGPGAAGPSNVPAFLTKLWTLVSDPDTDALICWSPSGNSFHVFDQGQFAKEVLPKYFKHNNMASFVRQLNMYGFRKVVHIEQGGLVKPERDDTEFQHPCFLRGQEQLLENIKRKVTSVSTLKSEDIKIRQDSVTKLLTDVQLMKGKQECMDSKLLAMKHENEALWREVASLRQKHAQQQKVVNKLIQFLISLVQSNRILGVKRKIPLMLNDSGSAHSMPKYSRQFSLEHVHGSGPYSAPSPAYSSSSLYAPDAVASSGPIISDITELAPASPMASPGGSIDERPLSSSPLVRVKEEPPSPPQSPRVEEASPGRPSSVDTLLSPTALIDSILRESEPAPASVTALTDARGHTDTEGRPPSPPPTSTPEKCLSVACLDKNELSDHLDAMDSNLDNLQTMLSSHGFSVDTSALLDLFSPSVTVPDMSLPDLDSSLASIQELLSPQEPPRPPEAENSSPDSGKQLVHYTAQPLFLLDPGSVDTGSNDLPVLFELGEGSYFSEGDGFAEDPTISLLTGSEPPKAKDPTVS
# Method in brief: as §1
# SPIC = molecular target: T2, SPIC (Homo sapiens, UniProt Q8N5J4 1-248); conditions: protein: recombinant; tags: N-terminal GST; dsDNA, one strand shown
# T2 sequence: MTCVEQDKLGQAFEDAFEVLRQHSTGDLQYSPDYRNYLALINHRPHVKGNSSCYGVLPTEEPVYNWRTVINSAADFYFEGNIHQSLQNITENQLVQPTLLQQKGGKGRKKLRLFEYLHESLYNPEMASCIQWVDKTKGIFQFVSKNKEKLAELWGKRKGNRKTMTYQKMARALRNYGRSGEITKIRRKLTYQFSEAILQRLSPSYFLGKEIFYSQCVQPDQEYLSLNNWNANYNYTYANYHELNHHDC
# Method in brief: as §1
# ELF4 = ELF4 (Homo sapiens, UniProt Q99607 1-663); conditions: protein: recombinant; tags: N-terminal GST; dsDNA, one strand shown
# ELF4, sequence (Q99607 whole entry): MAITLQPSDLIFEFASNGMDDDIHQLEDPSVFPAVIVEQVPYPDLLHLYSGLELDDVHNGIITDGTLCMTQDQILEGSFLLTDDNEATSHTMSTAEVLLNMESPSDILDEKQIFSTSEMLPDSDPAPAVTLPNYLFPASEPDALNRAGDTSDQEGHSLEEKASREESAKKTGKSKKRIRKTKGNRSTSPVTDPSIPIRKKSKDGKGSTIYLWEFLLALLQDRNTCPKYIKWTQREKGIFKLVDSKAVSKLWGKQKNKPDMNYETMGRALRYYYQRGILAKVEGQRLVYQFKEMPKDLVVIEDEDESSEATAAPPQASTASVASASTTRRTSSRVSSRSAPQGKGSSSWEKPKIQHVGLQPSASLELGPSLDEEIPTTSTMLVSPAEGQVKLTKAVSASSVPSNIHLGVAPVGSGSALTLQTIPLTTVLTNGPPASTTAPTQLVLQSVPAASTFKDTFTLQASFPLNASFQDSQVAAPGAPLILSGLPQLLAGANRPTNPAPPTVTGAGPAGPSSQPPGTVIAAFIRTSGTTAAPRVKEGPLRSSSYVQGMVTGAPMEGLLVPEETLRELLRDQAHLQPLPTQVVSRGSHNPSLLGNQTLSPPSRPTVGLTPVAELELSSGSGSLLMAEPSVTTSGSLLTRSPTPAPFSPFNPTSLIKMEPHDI
# Method in brief: as §1
# ELK4 = molecular target: T3, ELK4 (Homo sapiens, UniProt P28324-2 1-405); conditions: protein: recombinant; tags: N-terminal GST; dsDNA, one strand shown
# T3 sequence: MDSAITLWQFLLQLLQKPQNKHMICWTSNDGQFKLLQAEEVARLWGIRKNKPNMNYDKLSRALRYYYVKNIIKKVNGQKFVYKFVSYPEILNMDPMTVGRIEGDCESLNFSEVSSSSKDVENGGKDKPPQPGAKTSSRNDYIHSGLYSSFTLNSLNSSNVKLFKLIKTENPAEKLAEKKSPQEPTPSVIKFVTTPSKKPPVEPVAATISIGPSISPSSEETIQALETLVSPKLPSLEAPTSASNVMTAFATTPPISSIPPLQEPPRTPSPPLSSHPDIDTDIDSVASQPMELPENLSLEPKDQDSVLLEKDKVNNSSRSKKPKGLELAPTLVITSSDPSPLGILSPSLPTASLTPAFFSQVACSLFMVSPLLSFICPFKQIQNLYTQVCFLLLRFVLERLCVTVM
# Method in brief: as §1
# ETV2 = molecular target: T4, ETV2 (Homo sapiens, UniProt O00321 1-342); conditions: protein: recombinant; tags: N-terminal GST; dsDNA, one strand shown
# T4 sequence: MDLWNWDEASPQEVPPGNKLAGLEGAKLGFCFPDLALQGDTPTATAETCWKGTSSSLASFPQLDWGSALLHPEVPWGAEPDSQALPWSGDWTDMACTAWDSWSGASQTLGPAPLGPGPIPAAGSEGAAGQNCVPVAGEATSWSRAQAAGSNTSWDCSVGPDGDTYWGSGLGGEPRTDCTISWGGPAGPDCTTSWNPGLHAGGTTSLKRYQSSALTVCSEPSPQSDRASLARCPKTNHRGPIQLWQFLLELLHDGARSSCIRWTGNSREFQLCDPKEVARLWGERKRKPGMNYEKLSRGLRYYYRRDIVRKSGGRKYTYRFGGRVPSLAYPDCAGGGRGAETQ
# Method in brief: as §1
# ELF3 = molecular target: T5, ELF3 (Homo sapiens, UniProt P78545 1-371); conditions: protein: recombinant; tags: N-terminal GST; dsDNA, one strand shown
# T5 sequence: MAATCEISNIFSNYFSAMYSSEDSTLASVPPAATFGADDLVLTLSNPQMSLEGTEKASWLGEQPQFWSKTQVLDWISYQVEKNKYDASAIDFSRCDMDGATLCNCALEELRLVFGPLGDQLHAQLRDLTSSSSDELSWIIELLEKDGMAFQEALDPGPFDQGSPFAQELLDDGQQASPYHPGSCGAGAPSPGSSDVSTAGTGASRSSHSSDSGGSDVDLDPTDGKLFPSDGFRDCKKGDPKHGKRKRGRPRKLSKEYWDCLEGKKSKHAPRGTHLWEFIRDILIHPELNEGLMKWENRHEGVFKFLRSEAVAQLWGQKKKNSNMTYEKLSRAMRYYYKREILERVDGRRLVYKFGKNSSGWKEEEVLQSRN
# Method in brief: as §1
# CRX = CRX (Homo sapiens, UniProt O43186 1-299); conditions: protein: recombinant; tags: N-terminal GST; dsDNA, one strand shown
# CRX, sequence (O43186 whole entry): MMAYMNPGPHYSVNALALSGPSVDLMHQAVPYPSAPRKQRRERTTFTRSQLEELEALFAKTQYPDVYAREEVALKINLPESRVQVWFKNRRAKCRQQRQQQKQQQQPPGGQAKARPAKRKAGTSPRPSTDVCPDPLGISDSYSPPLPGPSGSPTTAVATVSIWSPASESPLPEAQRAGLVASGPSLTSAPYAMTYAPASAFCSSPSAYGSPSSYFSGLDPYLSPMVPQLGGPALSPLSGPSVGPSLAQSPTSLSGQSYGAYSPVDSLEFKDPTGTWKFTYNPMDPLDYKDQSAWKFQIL
# Method in brief: as §1
# ETV1 = ETV1 (Homo sapiens, UniProt P50549 1-477); conditions: protein: recombinant; tags: N-terminal GST; dsDNA, one strand shown
# ETV1, sequence (P50549 whole entry): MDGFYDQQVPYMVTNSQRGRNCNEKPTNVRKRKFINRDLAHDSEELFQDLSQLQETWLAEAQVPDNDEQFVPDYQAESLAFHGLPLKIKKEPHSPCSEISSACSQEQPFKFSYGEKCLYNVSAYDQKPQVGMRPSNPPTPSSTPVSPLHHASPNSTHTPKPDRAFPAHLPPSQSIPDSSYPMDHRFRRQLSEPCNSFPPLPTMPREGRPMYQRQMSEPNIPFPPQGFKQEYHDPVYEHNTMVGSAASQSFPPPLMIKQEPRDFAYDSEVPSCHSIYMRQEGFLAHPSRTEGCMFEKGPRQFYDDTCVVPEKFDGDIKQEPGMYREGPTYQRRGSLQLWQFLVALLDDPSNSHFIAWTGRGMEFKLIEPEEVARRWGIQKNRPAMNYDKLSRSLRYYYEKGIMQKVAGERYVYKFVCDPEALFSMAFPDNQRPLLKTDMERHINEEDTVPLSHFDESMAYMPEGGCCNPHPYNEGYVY
# Method in brief: as §1
# ERF = molecular target: T6, ERF (Homo sapiens, UniProt P50548 1-548); conditions: protein: recombinant; tags: N-terminal GST; dsDNA, one strand shown
# T6 sequence: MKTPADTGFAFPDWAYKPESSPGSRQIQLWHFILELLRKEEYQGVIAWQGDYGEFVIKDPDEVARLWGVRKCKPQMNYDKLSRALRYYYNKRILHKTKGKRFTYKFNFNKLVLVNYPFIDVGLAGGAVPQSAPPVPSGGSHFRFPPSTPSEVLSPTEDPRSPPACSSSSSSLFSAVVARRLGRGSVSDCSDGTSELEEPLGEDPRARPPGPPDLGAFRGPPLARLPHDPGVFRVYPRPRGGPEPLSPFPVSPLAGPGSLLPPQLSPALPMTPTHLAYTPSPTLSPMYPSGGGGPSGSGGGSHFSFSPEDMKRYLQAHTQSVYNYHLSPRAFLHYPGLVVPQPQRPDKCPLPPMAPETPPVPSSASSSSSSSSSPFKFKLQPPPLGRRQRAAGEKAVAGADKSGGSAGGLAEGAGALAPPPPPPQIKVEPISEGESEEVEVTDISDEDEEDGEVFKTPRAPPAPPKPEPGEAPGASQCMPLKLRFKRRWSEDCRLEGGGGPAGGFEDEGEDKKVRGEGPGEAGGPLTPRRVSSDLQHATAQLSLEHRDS
# Method in brief: as §1
# ETV3L = molecular target: T7, ETV3L (Homo sapiens, UniProt Q6ZN32 1-361); conditions: protein: recombinant; tags: N-terminal GST; dsDNA, one strand shown
# T7 sequence: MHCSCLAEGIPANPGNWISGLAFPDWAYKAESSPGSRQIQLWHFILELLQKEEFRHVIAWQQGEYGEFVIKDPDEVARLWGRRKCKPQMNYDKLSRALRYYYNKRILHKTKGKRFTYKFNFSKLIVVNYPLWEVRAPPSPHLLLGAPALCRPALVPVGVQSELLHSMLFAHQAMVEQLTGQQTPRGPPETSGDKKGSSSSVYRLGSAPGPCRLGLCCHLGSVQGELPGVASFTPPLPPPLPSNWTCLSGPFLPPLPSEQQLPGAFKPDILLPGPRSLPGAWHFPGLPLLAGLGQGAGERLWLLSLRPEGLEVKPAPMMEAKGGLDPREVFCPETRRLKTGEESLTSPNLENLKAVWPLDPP
# Method in brief: as §1
# ETS2 = molecular target: T8, ETS2 (Homo sapiens, UniProt P15036 1-469); conditions: protein: recombinant; tags: N-terminal GST; dsDNA, one strand shown
# T8 sequence: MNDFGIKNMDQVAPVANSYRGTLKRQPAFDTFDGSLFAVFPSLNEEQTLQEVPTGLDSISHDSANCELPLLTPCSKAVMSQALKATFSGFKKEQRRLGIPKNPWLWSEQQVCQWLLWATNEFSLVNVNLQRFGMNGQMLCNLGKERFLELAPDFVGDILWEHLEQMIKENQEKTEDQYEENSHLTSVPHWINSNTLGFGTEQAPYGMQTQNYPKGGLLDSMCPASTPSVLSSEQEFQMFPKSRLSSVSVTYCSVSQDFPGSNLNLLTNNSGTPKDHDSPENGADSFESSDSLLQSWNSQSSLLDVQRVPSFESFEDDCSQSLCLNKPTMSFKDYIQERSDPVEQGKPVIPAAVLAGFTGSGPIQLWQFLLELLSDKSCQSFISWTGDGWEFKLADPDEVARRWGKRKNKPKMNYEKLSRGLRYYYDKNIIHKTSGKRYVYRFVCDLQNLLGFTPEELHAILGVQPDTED
# Method in brief: as §1
# SPDEF = molecular target: T9, SPDEF (Homo sapiens, UniProt O95238 1-335); conditions: protein: recombinant; tags: N-terminal GST; dsDNA, one strand shown
# T9 sequence: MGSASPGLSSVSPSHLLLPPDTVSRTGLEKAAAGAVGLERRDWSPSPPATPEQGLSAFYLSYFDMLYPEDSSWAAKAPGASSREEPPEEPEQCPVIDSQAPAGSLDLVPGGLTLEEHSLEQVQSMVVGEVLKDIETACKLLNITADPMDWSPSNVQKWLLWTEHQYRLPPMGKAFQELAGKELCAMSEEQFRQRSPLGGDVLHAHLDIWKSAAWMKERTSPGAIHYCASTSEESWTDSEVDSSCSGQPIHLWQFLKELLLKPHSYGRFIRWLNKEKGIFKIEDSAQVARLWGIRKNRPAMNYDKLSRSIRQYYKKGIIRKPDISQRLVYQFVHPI
# Method in brief: as §1
# ETV7 = molecular target: T10, ETV7 (Homo sapiens, UniProt Q9Y603 1-341); conditions: protein: recombinant; tags: N-terminal GST; dsDNA, one strand shown
# T10 sequence: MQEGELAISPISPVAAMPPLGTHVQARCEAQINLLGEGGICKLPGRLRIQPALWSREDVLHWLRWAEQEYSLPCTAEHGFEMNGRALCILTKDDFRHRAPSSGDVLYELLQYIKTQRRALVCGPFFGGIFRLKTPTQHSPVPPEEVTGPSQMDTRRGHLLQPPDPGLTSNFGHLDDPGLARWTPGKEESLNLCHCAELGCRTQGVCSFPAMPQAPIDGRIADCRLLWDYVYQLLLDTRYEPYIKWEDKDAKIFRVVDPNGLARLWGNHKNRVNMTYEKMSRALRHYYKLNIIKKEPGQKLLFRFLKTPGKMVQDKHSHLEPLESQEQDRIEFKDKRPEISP
# Method in brief: as §1
# ELF5 = molecular target: T11, ELF5 (Homo sapiens, UniProt Q9UKW6-2 1-255); conditions: protein: recombinant; tags: N-terminal GST; dsDNA, one strand shown
# T11 sequence: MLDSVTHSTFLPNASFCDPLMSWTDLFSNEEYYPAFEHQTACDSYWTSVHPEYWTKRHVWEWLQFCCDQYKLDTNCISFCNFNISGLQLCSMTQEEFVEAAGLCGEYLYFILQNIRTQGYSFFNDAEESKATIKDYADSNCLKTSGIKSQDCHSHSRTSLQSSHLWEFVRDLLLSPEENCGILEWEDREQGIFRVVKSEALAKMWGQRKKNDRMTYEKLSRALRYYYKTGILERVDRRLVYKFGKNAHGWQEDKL
# Method in brief: as §1
# ETV3 = molecular target: T12, ETV3 (Homo sapiens, UniProt P41162-2 1-143); conditions: protein: recombinant; tags: N-terminal GST; dsDNA, one strand shown
# T12 sequence: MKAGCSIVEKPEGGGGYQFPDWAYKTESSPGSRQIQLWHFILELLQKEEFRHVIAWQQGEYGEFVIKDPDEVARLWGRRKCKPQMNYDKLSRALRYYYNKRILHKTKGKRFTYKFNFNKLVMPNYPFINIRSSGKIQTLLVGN
# Method in brief: as §1
# ETV6 = ETV6 (Homo sapiens, UniProt P41212 1-452); conditions: protein: recombinant; tags: N-terminal GST; dsDNA, one strand shown
# ETV6, sequence (P41212 whole entry): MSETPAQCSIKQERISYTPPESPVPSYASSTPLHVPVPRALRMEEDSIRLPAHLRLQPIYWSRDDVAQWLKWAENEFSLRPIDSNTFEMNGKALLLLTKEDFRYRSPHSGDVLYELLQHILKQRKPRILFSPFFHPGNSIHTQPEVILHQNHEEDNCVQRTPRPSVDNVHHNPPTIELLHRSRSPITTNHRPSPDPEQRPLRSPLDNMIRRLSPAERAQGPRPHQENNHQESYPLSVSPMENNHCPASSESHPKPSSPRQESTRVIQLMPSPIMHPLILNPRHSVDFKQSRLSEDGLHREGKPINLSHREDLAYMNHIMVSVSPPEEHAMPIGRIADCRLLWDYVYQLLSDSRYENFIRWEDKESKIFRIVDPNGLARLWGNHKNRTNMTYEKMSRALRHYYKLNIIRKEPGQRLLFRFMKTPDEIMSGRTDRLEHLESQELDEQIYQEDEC
# Method in brief: as §1
sequence,measurement,setting,value
TGCTCC,binding signal,FEV,"1.38 fold enrichment (6-mer frequency, TF over GST control)"
same,binding signal,ETV5,"1.42 fold enrichment (6-mer frequency, TF over GST control)"
same,binding signal,HSF1,"1.27 fold enrichment (6-mer frequency, TF over GST control)"
same,binding signal,SPIC,"1.45 fold enrichment (6-mer frequency, TF over GST control)"
same,binding signal,ELF4,"1.41 fold enrichment (6-mer frequency, TF over GST control)"
same,binding signal,ELK4,"1.41 fold enrichment (6-mer frequency, TF over GST control)"
same,binding signal,ETV2,"1.48 fold enrichment (6-mer frequency, TF over GST control)"
same,binding signal,ELF3,"1.47 fold enrichment (6-mer frequency, TF over GST control)"
same,binding signal,CRX,"1.12 fold enrichment (6-mer frequency, TF over GST control)"
same,binding signal,ETV1,"1.31 fold enrichment (6-mer frequency, TF over GST control)"
same,binding signal,ERF,"1.42 fold enrichment (6-mer frequency, TF over GST control)"
same,binding signal,ETV3L,"1.45 fold enrichment (6-mer frequency, TF over GST control)"
same,binding signal,ETS2,"1.45 fold enrichment (6-mer frequency, TF over GST control)"
same,binding signal,SPDEF,"1.74 fold enrichment (6-mer frequency, TF over GST control)"
same,binding signal,ETV7,"1.63 fold enrichment (6-mer frequency, TF over GST control)"
same,binding signal,ELF5,"1.37 fold enrichment (6-mer frequency, TF over GST control)"
same,binding signal,ETV3,"1.37 fold enrichment (6-mer frequency, TF over GST control)"
same,binding signal,ETV6,"1.34 fold enrichment (6-mer frequency, TF over GST control)"
